This is a sample that favours compounds with a hit; in the whole collection about 2.4% have one here.
TMEM16A act: activates or potentiates the mouse TMEM16A chloride channel; Q8BHY3; HEK293 TMEM16A/YFP-H148Q/I152L, iodide quench fluorescence; active compounds read low; 340,000 tested, 0.3% active; B-score at 10 µM;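 active = fluorescence-ratio B-score plate-corrected deviation score at least 3 library SD below zero, with starting fluorescence score within 5 deviations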;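 note: channel opened by trigger with iodide after compound preincubation; score built on the fluorescence ratio of max minus min over baseline; more negative score means more quench and so TMEM16A activation or potentiation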
CHT allo act: allosteric activators of human choline transporter CHT. Q9GZV3. CHT-expressing cells, membrane potential dye, choline EC20; active compounds read high; LV-AA mutant CHT in HEK293 cells. B-score at 10 µM. 310,000 tested, 0.49% active. AID 488977;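 active = initial fluorescence not abnormally high and integrated response B-score, plate-corrected, over 3 SD above library mean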
ANO1 block: mouse TMEM16A channel inhibition, primary screen; HEK293 TMEM16A/YFP iodide influx fluorescence, ionomycin; 310,000 tested, 1.2% active; normalized B-score (activity score, 25-100; higher = stronger inhibition) at 10 µM; Q8BHY3;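 active = ratio plate-corrected score three or more library SD toward inhibition, starting fluorescence score within five deviations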;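 note: score derived from kinetic fluorescence span divided by baseline fluorescence per well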
CHT block: inhibits the human high affinity choline transporter. CHT-expressing cells, membrane potential dye, choline response; active compounds read low. B-score at 10 µM. 310,000 tested, 0.86% active;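 active = B-score over 3 SD under the library average, and starting fluorescence ratio not unusually high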;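 note: choline stimulus applied at its EC90 after an EC20 pre-addition; B-score computed on integrated fluorescence ratio after choline addition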
A number is an active result; – = inactive; · = not tested or not shown.

SMILES	TMEM16A act	CHT allo act	ANO1 block	CHT block
COc1ccc(CCN(C)C(=O)c2ccc3c(=O)n4c(nc3c2)CCCCC4)cc1OC	–	·	·	·
O=C(Cc1c(F)cccc1Cl)c1ccc(O)cc1O	–	–	–	–
CCC1CCCCN1CCCNC(=O)c1ccc2c(c1)N(Cc1c(F)cccc1Cl)C(=O)CS2 (stereo not given)	–	–	–	-5.4
Cc1nc(-c2ccccc2OC(F)(F)F)[nH]c(=O)c1Cl	–	–	–	–
O=C(COc1ccccc1)NNC(=S)NC(=O)c1ccc(Cl)cc1Cl	·	–	25	–
CC1(C)Cc2c(c(N3CCOCC3)nc3sc4c(NCCN5CCOCC5)nnnc4c23)CS1	–	–	–	–
NCCCn1c(C(=O)c2cc(Cl)c(N)c(Cl)c2)c2ccc([N+](=O)[O-])cc2[n+]1[O-]	–	–	–	-5.5
CN(Cc1ccccc1)C(=O)c1[nH]cnc1C(=O)NCc1ccccc1	-8.15	·	·	·
COc1ccc(-c2sc(Nc3ccccc3)n[n+]2-c2ccc(F)cc2)c(C)c1C	-5	–	–	-5.4
C[C@H]1COC(=O)[C@@H](Cc2ccc(F)cc2)C/C=C\C[C@@H](CC(=O)N[C@@H](CO)Cc2ccccc2)C(=O)N1	–	·	·	·
O=C(/C=C/c1ccc(O)c(O)c1)OCCc1ccccc1	–	–	100	–
O=C1CNC(=S)N1CCc1ccccc1Cl	–	–	–	-5.11
O=C1N/C(=C\c2ccc(O)cc2)C(=O)c2ccccc21	–	–	25	–
COC(=O)Cc1ccc(NC(=O)c2ccc(C(C)(C)C)cc2)cc1	–	–	100	–
Cc1cc([N+](=O)[O-])nn1CC(=O)Nc1ccc(Cl)cn1	–	–	–	–
NC(=O)CC(NC(=O)OCc1ccccc1)C(=O)O (stereo not given)	–	–	–	–
COC(=O)c1ccccc1Sc1snnc1C	–	–	–	–
COc1cc(C(C2C(=O)CC(C)(C)CC2=O)C2C(=O)CC(C)(C)CC2=O)cc(OC)c1OC	–	–	–	–
CC(C)N1CCC2(CC1)N=C(c1ccc3c(c1)OCO3)CC(c1cc(Cl)ccc1O)N2 (stereo not given)	–	–	–	-6.89
COc1cc(/C=C/C(=O)OCC(=O)N(CC(C)C)c2c(N)n(Cc3ccccc3)c(=O)[nH]c2=O)ccc1O	-21.8	·	·	·
CSc1ccc(/C=C(/NC(=O)c2ccccc2)C(=O)N2CCN(C)CC2)cc1	–	–	–	–
Cn1cc(/C=C2\SC(=O)NC2=S)c2ccccc21	-4.6	–	–	–
O=C(Cn1nc(-c2ccc(Cl)cc2)ccc1=O)NCC1CCCO1 (stereo not given)	-17	–	–	–
CC(=O)OCC(=O)[C@H]1CC[C@H]2[C@@H]3CCC4=CC(=O)CC[C@]4(C)[C@H]3CC[C@]12C	-5.76	–	–	–
OCC[C@@H]1C[C@@H](O)[C@H](O)[C@]2(CCc3ccccc3O2)O1	–	–	–	–
SMILES	TMEM16A act	CHT allo act	ANO1 block	CHT block
COc1ccc2oc(C(=O)OC/C(O)=C(\C#N)c3nc4ccccc4[nH]3)c(C)c2c1	–	–	–	–
Cc1cc(C)c2c(=O)n(CC(=O)NCCCN3CCN(c4ccccc4F)CC3)sc2n1	·	–	100	–
COc1cc(C)c(C)cc1S(=O)(=O)N1CCCCC1c1cccnc1 (stereo not given)	-6.01	–	–	–
C=CCn1c(-c2cccs2)nc2ccccc21	–	–	–	–
CC(C)(C)c1ccc(-c2nc3c(C#N)c(-c4ccc5c(c4)OCO5)ccn3n2)cc1	–	–	–	–
N#C/C(=C(/O)COC(=O)c1ccc(C#N)cc1)c1nc2ccccc2s1	–	–	25	–
CCCCNC(=O)C1CCCN(S(=O)(=O)c2c(C)noc2/C=C/c2cccs2)C1 (stereo not given)	–	–	–	–
C/C(=N\Nc1ccccn1)c1ccc(OC(F)F)cc1	–	–	–	–
Cn1c(SCC(=O)c2cc(Cl)c(Cl)s2)nnc1-c1ccco1	–	–	–	–
O=C(CSc1nnc(-c2ccccc2)n1Cc1ccccc1)N1CCCC1	–	–	–	–

High-throughput results as filed in PubChem.
